Laboratory results reported in the supplement of paper PMC11732987, “Enantioselective OTUD7B fragment discovery through chemoproteomics screening and high-throughput optimisation” (Communications Chemistry, 2025).

How the values were obtained:
Assay in all cases: log2 ratio of Biotin-Ahx-Ub-VS probe labelling (fragment/DMSO); higher = less target engagement (more negative = stronger competition), active = hit call of the paper (q ≤ 0.05, log2 ratio ≤ -1)
Conditions in all cases: compound concentration: 200 uM; treatment time: 3 h
USP42 = target: T1, USP42 (UniProt Q9H9J4)
T1 sequence (whole entry): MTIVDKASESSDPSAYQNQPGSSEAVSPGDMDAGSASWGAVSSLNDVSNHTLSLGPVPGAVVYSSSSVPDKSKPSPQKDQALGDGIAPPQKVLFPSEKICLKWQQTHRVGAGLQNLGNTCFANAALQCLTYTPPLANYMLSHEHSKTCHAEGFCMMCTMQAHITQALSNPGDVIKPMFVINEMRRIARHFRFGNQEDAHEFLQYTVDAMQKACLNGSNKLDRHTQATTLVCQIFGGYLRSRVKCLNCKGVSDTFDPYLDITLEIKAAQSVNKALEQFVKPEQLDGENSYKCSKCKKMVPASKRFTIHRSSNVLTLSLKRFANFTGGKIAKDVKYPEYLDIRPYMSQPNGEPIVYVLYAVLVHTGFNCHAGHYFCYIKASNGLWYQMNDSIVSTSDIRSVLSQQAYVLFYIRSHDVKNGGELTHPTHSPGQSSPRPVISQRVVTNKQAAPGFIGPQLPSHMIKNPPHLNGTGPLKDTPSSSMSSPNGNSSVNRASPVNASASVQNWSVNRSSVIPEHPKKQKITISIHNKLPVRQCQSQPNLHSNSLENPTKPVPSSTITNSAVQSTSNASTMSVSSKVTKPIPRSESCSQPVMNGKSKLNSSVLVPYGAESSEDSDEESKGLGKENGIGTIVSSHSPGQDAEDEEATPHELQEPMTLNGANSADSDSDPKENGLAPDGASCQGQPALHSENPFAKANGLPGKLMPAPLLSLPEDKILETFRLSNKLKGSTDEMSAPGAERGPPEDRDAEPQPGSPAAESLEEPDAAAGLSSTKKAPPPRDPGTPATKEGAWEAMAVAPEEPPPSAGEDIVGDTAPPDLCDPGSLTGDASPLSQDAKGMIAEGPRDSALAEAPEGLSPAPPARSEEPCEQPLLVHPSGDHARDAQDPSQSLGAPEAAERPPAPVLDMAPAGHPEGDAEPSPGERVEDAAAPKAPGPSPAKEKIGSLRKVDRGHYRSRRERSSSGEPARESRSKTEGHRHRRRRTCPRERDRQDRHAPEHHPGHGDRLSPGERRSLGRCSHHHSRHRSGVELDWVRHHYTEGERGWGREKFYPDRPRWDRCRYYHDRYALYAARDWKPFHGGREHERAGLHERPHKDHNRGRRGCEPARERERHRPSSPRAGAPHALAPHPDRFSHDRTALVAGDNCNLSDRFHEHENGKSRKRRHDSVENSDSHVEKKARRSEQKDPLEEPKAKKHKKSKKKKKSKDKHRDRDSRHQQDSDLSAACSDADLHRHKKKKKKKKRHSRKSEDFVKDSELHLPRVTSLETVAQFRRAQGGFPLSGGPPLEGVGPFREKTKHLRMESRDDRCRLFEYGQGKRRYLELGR
Outline: (§1)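 Average log2 ratios of fragment over vehicle were obtained by unpaired t-test from global-median-normalised Spectronaut label-free quantities. Proteins with ≥2 unique peptides were included. HEK293T lysate (495 µg per sample) was treated in triplicate with fragment at 200 µM or vehicle for 3 h, then with Biotin-Ahx-Ub-VS at 0.5 µM final for 1 h, and labelled DUBs were NeutrAvidin-enriched and run by diaPASEF LC-MS/MS.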

USP46 = USP46 (UniProt P62068)
Outline: as §1

USP47 = target: T2, USP47 (UniProt Q96K76)
T2 sequence (whole entry): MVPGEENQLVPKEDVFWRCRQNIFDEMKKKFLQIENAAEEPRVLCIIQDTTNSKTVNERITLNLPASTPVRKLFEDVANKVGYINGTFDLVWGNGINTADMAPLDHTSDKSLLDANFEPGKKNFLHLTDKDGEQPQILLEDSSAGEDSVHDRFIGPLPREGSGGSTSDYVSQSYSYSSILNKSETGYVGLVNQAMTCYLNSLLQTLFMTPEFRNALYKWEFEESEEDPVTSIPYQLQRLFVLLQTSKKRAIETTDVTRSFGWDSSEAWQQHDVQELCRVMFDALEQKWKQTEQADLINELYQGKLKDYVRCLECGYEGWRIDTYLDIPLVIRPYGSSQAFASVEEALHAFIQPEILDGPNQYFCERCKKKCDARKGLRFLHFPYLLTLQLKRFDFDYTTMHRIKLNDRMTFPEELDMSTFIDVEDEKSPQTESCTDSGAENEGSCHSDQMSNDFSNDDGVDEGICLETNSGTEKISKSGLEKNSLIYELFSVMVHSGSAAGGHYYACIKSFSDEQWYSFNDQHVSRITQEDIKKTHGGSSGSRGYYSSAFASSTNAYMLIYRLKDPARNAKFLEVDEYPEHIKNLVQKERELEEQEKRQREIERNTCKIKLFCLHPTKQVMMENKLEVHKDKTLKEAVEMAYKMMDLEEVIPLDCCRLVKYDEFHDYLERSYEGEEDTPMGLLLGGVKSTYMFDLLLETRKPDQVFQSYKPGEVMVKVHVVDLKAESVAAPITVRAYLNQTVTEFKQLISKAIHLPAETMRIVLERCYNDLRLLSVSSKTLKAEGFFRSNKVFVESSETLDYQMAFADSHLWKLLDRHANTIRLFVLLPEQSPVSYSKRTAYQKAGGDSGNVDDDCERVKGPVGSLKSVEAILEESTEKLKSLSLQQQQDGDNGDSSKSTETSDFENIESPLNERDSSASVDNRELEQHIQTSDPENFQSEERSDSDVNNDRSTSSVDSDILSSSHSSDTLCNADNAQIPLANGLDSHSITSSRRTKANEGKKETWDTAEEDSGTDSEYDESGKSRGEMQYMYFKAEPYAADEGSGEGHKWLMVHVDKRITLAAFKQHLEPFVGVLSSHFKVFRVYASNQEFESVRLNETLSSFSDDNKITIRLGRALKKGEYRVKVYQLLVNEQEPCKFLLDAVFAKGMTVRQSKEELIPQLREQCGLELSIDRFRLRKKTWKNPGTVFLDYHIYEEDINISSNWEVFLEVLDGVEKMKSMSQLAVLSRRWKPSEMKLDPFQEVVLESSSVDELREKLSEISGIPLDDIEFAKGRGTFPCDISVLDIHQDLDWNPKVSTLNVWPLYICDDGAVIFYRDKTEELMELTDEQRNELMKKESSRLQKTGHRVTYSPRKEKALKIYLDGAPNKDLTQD
Outline: as §1

USP48 = target: T3, USP48 (UniProt Q86UV5)
T3 sequence (whole entry): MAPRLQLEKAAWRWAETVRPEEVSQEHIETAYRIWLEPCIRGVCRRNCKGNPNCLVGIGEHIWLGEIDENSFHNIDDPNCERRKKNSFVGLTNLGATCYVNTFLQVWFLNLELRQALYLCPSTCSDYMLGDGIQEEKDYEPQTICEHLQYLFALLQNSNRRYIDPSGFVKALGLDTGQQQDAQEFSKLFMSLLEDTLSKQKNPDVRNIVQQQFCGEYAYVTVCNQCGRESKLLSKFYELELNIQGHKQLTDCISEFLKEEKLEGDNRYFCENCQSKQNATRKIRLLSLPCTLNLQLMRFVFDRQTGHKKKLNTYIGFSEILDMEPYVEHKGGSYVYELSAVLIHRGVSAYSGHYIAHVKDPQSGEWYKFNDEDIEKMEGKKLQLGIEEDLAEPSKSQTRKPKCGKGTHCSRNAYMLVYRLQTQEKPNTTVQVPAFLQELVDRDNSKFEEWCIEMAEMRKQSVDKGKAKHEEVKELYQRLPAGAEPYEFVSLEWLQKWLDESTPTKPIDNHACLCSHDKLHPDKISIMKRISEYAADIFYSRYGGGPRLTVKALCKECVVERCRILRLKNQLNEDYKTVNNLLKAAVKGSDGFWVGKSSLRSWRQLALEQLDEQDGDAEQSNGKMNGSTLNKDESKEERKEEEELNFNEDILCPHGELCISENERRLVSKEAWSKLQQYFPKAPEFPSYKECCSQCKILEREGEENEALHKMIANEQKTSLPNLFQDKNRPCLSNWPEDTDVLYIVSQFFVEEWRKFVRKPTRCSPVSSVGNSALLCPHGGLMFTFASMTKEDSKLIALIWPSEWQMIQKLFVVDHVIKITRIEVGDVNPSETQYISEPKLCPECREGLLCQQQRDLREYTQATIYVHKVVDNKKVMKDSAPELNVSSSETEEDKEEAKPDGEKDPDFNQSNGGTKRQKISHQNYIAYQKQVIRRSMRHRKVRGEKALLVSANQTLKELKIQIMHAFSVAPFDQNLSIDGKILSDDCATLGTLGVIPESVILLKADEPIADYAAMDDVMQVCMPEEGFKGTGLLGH
Outline: as §1

USP5 = target: T4, USP5 (UniProt P45974)
T4 sequence (whole entry): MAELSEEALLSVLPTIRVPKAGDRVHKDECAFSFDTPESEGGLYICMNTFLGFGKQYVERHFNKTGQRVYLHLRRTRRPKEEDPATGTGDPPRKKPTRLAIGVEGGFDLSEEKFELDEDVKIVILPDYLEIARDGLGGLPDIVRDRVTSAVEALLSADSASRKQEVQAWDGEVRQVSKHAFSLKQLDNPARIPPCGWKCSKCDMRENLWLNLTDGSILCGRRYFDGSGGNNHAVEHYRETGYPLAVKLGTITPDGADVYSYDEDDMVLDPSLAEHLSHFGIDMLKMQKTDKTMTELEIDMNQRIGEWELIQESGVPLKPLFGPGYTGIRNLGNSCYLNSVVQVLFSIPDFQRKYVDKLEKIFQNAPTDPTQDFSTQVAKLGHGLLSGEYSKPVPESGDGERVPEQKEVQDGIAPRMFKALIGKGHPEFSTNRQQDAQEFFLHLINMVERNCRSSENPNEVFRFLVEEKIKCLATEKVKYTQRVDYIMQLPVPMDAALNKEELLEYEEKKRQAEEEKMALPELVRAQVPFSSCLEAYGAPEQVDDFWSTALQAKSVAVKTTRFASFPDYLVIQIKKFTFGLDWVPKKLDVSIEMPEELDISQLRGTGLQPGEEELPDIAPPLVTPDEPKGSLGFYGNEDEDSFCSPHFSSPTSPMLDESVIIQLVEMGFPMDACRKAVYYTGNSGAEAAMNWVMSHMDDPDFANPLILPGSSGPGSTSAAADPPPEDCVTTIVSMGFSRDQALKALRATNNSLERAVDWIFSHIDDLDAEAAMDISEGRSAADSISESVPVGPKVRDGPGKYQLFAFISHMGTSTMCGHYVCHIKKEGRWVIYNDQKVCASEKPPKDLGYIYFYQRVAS
Outline: as §1

USP54 = USP54 (UniProt Q70EL1)
Outline: as §1

USP7 = USP7 (UniProt Q93009)
Outline: as §1

USP8 = target: T5, USP8 (UniProt P40818)
T5 sequence (whole entry): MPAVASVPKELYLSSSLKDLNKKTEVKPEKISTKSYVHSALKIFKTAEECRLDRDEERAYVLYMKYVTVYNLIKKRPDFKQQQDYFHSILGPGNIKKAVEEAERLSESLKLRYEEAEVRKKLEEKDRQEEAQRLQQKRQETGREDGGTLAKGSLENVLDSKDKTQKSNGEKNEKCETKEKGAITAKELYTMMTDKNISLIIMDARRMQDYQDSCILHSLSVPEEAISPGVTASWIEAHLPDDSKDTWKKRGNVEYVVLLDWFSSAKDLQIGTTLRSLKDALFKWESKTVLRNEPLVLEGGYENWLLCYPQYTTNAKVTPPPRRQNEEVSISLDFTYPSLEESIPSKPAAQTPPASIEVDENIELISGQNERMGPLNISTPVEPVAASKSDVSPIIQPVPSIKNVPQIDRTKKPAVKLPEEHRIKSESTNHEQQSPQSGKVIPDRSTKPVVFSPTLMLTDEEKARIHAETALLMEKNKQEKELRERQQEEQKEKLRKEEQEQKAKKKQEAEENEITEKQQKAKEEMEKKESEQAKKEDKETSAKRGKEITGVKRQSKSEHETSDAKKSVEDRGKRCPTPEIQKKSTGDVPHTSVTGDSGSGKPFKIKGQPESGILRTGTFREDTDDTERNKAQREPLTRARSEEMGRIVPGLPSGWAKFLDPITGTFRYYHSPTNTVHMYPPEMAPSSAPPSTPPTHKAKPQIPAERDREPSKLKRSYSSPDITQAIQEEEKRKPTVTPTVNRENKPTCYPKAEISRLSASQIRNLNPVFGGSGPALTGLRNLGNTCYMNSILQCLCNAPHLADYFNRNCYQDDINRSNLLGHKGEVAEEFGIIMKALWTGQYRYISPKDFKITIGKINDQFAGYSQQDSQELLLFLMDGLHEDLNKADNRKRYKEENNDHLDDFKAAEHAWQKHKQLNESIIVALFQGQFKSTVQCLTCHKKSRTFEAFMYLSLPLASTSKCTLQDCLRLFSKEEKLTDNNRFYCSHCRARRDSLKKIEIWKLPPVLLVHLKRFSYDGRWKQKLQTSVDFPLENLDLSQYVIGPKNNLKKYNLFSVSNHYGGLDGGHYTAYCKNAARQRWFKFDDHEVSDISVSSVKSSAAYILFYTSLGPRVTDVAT
Outline: as §1

USP9X = USP9X (UniProt Q93008)
Outline: as §1

UniProt O00487 = target: UniProt O00487
Outline: as §1

Measured: log2 ratio of Biotin-Ahx-Ub-VS probe labelling

Chain of UniProt O00487 (O00487 whole entry): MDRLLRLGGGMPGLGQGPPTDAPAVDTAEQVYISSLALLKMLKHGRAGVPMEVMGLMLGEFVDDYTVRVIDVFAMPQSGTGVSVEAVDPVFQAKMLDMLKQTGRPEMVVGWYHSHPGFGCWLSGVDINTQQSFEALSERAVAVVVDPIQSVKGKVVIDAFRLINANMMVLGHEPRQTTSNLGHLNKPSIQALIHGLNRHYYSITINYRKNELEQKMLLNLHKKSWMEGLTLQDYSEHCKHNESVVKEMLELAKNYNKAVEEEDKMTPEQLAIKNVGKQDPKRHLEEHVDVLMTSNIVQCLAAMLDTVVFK
Chain of USP54 (Q70EL1 whole entry): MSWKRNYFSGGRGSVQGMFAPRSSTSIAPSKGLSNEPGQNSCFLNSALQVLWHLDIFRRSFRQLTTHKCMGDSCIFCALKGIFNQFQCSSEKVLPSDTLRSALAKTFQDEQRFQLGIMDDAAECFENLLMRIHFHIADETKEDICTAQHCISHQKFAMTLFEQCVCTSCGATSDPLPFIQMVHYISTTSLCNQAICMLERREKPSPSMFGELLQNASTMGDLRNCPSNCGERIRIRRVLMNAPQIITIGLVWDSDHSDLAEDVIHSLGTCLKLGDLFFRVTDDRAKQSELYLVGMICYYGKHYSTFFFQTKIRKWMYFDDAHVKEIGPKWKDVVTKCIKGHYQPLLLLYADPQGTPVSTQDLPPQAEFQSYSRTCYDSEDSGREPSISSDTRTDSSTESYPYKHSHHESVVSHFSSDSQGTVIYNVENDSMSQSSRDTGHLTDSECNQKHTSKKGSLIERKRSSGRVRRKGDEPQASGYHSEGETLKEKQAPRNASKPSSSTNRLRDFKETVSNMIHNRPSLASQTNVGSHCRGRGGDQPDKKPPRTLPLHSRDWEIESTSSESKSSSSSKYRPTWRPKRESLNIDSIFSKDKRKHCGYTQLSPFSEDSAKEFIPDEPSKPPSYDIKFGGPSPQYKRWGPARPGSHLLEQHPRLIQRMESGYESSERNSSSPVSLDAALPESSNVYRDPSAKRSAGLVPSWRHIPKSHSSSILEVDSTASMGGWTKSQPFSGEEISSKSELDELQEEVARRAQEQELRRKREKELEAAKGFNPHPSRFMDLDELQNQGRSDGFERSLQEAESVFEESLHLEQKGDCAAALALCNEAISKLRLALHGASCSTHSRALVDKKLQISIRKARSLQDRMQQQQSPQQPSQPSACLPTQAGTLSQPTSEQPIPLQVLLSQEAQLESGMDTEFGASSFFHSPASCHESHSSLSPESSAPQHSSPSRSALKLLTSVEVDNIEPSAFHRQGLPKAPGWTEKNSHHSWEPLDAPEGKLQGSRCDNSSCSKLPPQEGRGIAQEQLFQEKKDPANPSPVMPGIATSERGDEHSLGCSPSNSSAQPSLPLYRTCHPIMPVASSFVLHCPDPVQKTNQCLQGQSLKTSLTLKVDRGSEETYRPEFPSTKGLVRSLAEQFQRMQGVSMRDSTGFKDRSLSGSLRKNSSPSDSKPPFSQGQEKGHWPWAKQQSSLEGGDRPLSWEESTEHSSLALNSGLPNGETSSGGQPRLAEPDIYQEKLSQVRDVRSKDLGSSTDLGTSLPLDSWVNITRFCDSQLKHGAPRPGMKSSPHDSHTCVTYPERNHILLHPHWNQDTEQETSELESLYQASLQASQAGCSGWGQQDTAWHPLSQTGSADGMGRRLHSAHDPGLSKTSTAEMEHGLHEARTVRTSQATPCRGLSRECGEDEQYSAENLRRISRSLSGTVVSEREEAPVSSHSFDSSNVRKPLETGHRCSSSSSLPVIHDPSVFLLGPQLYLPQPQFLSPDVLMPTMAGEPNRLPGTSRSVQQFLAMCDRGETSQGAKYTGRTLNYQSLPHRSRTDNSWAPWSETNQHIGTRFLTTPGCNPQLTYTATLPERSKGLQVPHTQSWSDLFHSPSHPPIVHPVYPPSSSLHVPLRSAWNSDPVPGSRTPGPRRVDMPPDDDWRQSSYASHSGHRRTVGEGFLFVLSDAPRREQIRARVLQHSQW
Chain of USP9X (Q93008 whole entry): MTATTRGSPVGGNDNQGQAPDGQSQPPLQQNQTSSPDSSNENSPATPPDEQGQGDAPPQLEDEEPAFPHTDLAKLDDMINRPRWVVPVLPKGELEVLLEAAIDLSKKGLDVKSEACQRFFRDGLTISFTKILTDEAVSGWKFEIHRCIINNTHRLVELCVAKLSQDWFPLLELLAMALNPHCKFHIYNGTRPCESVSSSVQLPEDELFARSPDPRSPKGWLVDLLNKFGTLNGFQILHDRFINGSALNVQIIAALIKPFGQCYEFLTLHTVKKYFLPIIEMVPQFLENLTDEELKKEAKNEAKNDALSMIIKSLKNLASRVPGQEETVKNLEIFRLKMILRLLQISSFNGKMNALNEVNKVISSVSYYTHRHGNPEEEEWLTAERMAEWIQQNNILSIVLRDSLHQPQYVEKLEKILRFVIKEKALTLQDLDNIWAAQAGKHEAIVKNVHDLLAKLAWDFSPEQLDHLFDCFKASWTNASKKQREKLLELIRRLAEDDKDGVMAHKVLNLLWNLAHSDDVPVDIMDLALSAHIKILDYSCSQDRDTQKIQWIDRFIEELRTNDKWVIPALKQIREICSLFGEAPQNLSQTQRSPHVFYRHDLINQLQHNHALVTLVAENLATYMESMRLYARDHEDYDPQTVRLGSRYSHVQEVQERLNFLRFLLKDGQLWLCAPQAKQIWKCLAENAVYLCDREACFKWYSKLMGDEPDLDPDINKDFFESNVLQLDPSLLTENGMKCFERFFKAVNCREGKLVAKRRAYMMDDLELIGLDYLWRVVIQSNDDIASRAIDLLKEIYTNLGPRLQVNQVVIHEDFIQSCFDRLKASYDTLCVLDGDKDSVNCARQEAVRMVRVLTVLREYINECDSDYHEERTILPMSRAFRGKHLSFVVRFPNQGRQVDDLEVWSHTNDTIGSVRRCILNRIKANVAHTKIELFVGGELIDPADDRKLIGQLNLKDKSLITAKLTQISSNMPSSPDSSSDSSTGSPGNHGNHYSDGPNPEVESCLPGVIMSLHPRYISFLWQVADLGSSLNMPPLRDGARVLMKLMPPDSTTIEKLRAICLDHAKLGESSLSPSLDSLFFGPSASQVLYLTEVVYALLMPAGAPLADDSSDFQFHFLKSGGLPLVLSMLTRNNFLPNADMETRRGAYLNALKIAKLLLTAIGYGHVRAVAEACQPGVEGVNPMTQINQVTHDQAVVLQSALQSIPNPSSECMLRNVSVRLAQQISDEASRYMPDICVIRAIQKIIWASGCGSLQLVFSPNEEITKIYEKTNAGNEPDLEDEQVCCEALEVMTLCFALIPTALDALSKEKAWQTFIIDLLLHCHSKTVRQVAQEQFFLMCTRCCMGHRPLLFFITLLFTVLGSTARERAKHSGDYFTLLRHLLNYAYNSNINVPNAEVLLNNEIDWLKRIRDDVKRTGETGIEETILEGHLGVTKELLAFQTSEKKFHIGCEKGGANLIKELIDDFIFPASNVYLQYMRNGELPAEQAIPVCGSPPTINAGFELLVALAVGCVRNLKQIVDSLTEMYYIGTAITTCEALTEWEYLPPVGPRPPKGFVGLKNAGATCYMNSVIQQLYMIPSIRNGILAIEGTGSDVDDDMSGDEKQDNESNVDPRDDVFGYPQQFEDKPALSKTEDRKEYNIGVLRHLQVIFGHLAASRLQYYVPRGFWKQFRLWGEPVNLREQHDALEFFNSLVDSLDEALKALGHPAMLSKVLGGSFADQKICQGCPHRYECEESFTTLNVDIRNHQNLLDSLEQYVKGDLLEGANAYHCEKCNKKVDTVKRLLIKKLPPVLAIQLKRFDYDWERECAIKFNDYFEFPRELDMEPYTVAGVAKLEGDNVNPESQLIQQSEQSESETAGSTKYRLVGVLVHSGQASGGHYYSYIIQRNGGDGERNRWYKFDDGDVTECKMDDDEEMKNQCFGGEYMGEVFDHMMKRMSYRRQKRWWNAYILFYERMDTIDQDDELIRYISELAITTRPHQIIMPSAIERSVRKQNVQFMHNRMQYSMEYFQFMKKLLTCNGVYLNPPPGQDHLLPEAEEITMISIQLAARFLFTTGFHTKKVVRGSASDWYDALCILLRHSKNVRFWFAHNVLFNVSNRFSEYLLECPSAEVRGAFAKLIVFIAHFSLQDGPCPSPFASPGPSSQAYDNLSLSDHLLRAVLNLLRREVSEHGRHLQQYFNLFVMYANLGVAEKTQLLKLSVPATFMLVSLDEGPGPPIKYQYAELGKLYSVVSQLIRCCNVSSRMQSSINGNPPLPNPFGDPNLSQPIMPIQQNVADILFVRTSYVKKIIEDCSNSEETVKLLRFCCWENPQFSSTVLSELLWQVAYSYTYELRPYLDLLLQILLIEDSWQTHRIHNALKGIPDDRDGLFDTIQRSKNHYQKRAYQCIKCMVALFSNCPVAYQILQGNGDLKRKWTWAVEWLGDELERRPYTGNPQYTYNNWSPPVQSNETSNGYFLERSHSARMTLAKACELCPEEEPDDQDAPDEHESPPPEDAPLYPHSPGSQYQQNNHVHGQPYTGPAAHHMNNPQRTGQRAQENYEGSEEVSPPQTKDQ
Chain of USP46 (P62068 whole entry): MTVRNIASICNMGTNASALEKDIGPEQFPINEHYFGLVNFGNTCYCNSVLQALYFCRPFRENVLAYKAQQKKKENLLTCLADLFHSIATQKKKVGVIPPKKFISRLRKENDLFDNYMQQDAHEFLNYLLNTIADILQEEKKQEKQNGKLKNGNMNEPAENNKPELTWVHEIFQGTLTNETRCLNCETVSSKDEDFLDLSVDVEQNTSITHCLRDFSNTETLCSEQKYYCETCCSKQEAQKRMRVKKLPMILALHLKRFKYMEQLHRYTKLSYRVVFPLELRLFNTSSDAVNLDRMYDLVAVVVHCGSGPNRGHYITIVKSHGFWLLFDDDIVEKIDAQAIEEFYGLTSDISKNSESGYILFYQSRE

Cl.O=C(CN1CCN(C(=O)CCl)CC1)Nc1ccc(F)cc1
inactive: USP42 0.733 | USP46 0.0462 | USP47 -0.158 | USP48 -0.321 | USP5 0.365 | USP54 0.194 | USP7 -0.291 | USP8 0.234 | USP9X 0.0748 | UniProt O00487 -0.0621
